# Assay outcomes as filed in PubChem.
# Most compounds without a hit are left out; they make up all but 11% or so of the library.
# PNC assembly inh: perinucleolar compartment assembly inhibition | PC3M PTB-GFP, PNC prevalence imaging, 16 h; hits give low values | 140,000 tested, 3.1% active | activity change (PNC), negative = inhibition, % at 10 µM;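 active = readout at or below -70, meaning at least 70% loss of cells showing the perinucleolar compartment, a nuclear body marking cancer cells; inconclusive = readout between -30 and a set limit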;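 also: plate controls were DMSO wells for no effect and camptothecin positive control wells for full effect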
#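 Read-out is percentage of cells bearing a perinucleolar compartment, from automated 20x imaging of fixed, Hoechst-stained PC3M PTB-GFP cells. Cells were seeded 4 h, then exposed 16 h to compound (23 nl of library stock) in duplicate plates.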
# IMPase inh: membrane-permeable compound that blocks inositol monophosphatase. P97697. CHO-M1 cells, IP1 accumulation, HTRF TR-FRET ratio. inhibition (IP1 accumulation), % at 46.1 µM. 120,000 tested, under 10 active; active = well fitted curve in the direction sought with a large enough effect in the signal ratio, not every such curve was filed as active; inconclusive = small, poorly fitted or top-dose-only effect, or a change in a side signal; inactive = no such curve, though single readings can be large or run the other way; the % refers to the signal ratio;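 also: cells stimulated with carbachol in lithium chloride buffer; plate controls were DMSO basal wells for no effect and reference inhibitor wells for full effect; higher means more IMPase inhibition seen as more IP1 and lower FRET ratio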
#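 Measured: the HTRF emission ratio (665/620 nm) plus the 620 nm donor channel, each fitted to the Hill equation to give AC50. Cells were CHO-M1 given compounds up to 46 uM and a 30 min carbachol stimulation at 37C.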
# IMPase Li cell: membrane-permeable IMPase blocker, potentiated with lithium; CHO-M1 cells, IP1 TR-FRET (IP-One), carbachol + lithium; Potency, µM (top dose mostly 59.4 µM), inactives show at the top dose activity, negative = IMPase inhibition, usual class: inhibitors; 210,000 tested, 0.35% active; active = well fitted curve in the direction sought with a large enough effect; inconclusive = small, poorly fitted or top-dose-only effect, or another doubt; inactive = no such curve, though single readings can be large; an effect the other way counts as inactive or inconclusive;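 also: IP1 builds up when IMPase is blocked and the TR-FRET signal falls; potency is read from the fitted curve at half-maximal effect; plate controls were basal vehicle for no effect and high inhibitor control for full effect; nearly all actives have a fitted effect of over 50% in size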
#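 Lithium-sensitised IP1 accumulation assay; M1-expressing CHO cells treated 30 min at 37C with compound. Competitive antibody detection by time-resolved FRET followed a 10 min room-temperature lysis step.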
# HPGD block: inhibitors of human 15-hydroxyprostaglandin dehydrogenase (HPGD). Potency, µM, without a hit: at the top dose activity change, negative = inhibition, actives largely listed as inhibitors. P15428. AID 894. purified HPGD, NADH fluorescence kinetic, PGE2 substrate. 150,000 tested, 4.3% active; also: potency is read from the fitted curve at half-maximal effect
# Target sequence (P15428 whole entry, looked up): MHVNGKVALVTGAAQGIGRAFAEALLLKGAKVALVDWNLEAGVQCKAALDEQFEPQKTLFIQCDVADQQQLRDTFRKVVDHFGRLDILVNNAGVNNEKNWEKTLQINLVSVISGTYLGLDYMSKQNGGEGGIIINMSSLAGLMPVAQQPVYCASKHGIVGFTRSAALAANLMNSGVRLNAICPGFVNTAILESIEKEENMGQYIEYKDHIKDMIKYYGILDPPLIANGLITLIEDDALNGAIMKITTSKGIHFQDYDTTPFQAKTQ
#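 20 nM HPGD preincubated 15 min at room temperature with compound in 50 mM Tris-HCl pH 8, 0.01% Tween 20. Started with 1 mM NAD+ and 30 uM prostaglandin E2; NADH fluorescence (360/450 nm) read 5 times over 30-s intervals, last minus first.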
# NPSR antagonist: neuropeptide S receptor (human) antagonism, cAMP; Q6W5P4; CHO-NPSR cells, cAMP TR-FRET, antagonist mode; Potency, µM (highest dose often 38.3 µM), for the others: top-dose activity change, negative = inhibition, actives largely listed as inhibitors; 220,000 tested, 1% active; AID 1461; active = well fitted curve in the direction sought with a large enough effect; inconclusive = small, poorly fitted or top-dose-only effect, or another doubt; inactive = no such curve, though single readings can be large; an effect the other way counts as inactive or inconclusive; also: potency is read from the fitted curve at half-maximal effect; nearly all actives have a fitted effect of over 50% in size
# ALDH1A1 block: inhibitors of human aldehyde dehydrogenase 1A1; P00352; Purified ALDH1A1, NADH fluorescence, propionaldehyde substrate; Potency, µM (series often up to 75.3 µM), for the others: at the highest dose activity, negative = inhibition, hits mostly inhibitors; 220,000 tested, 7.3% active; AID 1030;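 also: potency is read from the fitted curve at half-maximal effect; plate controls were no enzyme wells and a reference inhibitor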
# Target sequence (P00352 whole entry, looked up): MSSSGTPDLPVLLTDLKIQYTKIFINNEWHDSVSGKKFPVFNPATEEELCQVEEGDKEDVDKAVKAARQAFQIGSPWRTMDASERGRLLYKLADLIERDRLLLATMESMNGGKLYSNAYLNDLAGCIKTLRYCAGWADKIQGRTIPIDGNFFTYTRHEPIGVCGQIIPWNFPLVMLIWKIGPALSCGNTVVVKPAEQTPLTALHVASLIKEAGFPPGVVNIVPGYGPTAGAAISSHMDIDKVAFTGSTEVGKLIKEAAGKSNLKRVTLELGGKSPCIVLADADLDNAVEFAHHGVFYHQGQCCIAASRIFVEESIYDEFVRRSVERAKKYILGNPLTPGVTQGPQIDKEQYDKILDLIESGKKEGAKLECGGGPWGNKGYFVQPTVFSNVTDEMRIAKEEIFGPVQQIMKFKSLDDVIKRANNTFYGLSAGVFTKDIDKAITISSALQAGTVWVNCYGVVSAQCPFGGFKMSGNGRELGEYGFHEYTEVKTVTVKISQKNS
# An asterisk follows results filed as active; ? = inconclusive; . = not tested or not shown; [ ] = dose if it differs, or a comment. Unless noted, calls follow the shape of the dose curve; as a rule, active = well fitted inhibition curve with a large enough effect (not every such curve was filed as active); inconclusive = small, poorly fitted or top-dose-only effect, or another doubt; inactive = no such curve, though single readings can be large or run the other way. Unless noted, % is scaled to controls: 0 for no effect and ±100 for the full control effect.
SMILES,PNC assembly inh,IMPase inh,IMPase Li cell,HPGD block,NPSR antagonist,ALDH1A1 block
CC(C)C[C@@H](CN(C)N=O)N(C[C@H](Cc1ccccc1)N(CCc1ccccc1)N=O)N=O,.,.,10%,.,33%,8.9µM*
O=C(NNC(=S)NC1CCCCC1)c1sc2ccccc2c1Cl,22,.,6%,-29%,-20%,22µM*
O=C(CCCn1c(=S)[nH]c2ccsc2c1=O)NCc1ccco1,26,2,-4%[38.3 µM],-20%,?,4%
O=C(NCc1ccco1)c1cnn2c1NC(c1ccccc1)CC2C(F)(F)F (centres undefined),?,7,25%[38.3 µM],28µM*,11%[7.67 µM],-4%
Cc1cc(C)n(-c2nc3ccccc3nc2N2CCN(C(=O)c3ccccc3)CC2)n1,-29,2,35%[38.3 µM],0%,-20%[46.1 µM],13µM*
CN1C(=O)C(O)(CC(=O)c2cccs2)c2ccccc21 (centres undefined),.,.,1%,.,14%,-3%
CS(=O)(=O)N1Cc2ccccc2CC1C(=O)OCC(=O)Nc1ccc2ccccc2c1 (centres undefined),-9,7,3%[38.3 µM],-11%,-19%[46.1 µM],-6%
CCOC(=O)C1CCCN(c2c(N3CCc4ccccc4C3)c(=O)c2=O)C1 (centres undefined),-24,-3,4%[38.3 µM],28µM*,-18%[46.1 µM],?
O=C(CNC(=S)N(Cc1ccccc1F)C1CCCCC1)NCC1CCCO1 (centres undefined),.,.,?,.,-50%,7.1µM*
C[C@@H]1CC=C[C@H]2[C@H]1C(=O)N(Cc1ccccc1)[C@H]2c1ccc(F)c(Br)c1,.,.,.,.,4µM*,.
CC(C)C(=O)Nc1nnc(SCC(=O)NCC2CCCO2)s1 (centres undefined),.,.,-2%,.,7%,2%
CSc1nsc(/C=C/Nc2ccc(C)cc2)c1C#N,-11,-5,-16%[38.3 µM],14µM*,-15%[46.1 µM],7.5µM*
C[C@@]12C[C@H](O)C3[C@H](CCC4=CC(=O)CC[C@]43C)[C@H]1CC[C@@H]2c1csc(N)n1 (some centres undefined),.,.,14%,-3%,.,2µM*
COc1ccc(C)cc1NC(=O)C1CC(=O)N(Cc2ccco2)C1 (centres undefined),24,-7,1%[38.3 µM],-10%,-3%[46.1 µM],-11%
COCCN(CCOC)C(=O)N1CCOCC1,.,.,.,.,41%,.
Cc1sc2nc(SCC(=O)NCc3ccco3)n(C)c(=O)c2c1C,2,4,-10%[38.3 µM],-1%,-12%[46.1 µM],1%
Cc1nnsc1C(=O)NNc1ccc(C(C)C)cc1,.,.,.,.,-12%,?
CCC(=O)Nc1cccc(-c2cn3cccc(C)c3n2)c1,.,.,.,.,-10%,.
O=[N+]([O-])c1cnc(N2CCCCC2)c([N+](=O)[O-])c1,?,.,5%,-24%,22%,18µM*
O=CN1CCN(C(=O)CN2C(=O)c3ccccc3C2=O)CC1,15,-5,2%[38.3 µM],-2%,4%[46.1 µM],7%
CC1=NN(C(=O)Cc2ccccc2)C(O)(c2ccccc2)C1 (centres undefined),.,.,9%,.,7%,-24%
Nc1ccc(Sc2nnnn2-c2ccccc2)c(Cl)c1,?,-9,26%[38.3 µM],-2%,?,22µM*
COc1ccc(N(CC(=O)NCC2CCCO2)S(=O)(=O)c2ccc(C)cc2)cc1OC (centres undefined),?,-2,22%[38.3 µM],-7%,-10%[46.1 µM],4%
O=S1(=O)N[C@H]2CC[C@@H]3NS(=O)(=O)N[C@H]4CC[C@H](N1)N4S(=O)(=O)N23,.,.,-11%,-3%,.,7%[13.5 µM]
CCn1c(COc2ccccc2)nnc1SCc1ccc(C#N)cc1,?,8,4%[38.3 µM],-7%,-4%[46.1 µM],-3%
SMILES,PNC assembly inh,IMPase inh,IMPase Li cell,HPGD block,NPSR antagonist,ALDH1A1 block
CC1Cc2ccccc2N1CC(=O)NC(=O)NCc1ccco1 (centres undefined),-122*,-4,17%[38.3 µM],-12%,-9%[46.1 µM],?
COc1cc(-c2nn3c(C4CCCCC4)nnc3s2)cc(OC)c1OC,-26,4,7%[38.3 µM],?,-23%[46.1 µM],?
CCCOc1ccc(N2C(=O)C3ON(c4ccccc4)C(CCC)C3C2=O)cc1 (centres undefined),-3,3,31%[38.3 µM],-15%,-16%[46.1 µM],18µM*
CCCCOC(=O)c1ccc(NC(=O)CSCc2n[nH]c(=O)[nH]2)cc1,7,-1,-13%[38.3 µM],-15%,-14%[46.1 µM],13µM*
COc1cccc(-n2nnc3c(=O)n(Cc4ccc(C)cc4)cnc32)c1,13,-1,3%[38.3 µM],?,-18%[46.1 µM],1%
S=c1[nH]nc(-c2ccccn2)n1/N=C/c1ccco1,.,.,.,.,-3%,.
COc1cccc(-c2nc(CS(=O)(=O)CC(=O)Nc3cc(C)ccc3C)c(C)o2)c1,-119*,-5,5%,-13%,-13%,2%
CCOC(=O)c1sc(N)c(C(=O)Nc2ccccc2)c1C,.,.,6%,.,5%,11µM*
Cc1cccc(CN2C(=O)N/C(=C/c3cc(C)n(-c4ccccn4)c3C)C2=O)c1,-29,5,33%[38.3 µM],-20%,-17%[46.1 µM],?
N#CC1=C(N)SC(N)=C(C#N)C1C1C=CCCC1 (centres undefined),338,-7,-7%,-23%,0%[46.1 µM],22µM*
O=[N+]([O-])c1cc(Cc2ccccc2)cc(C=Nc2ccc(N3CCOCC3)cc2)c1O,-21,.,3%,5µM*,-21%,?
O=C(c1ccccc1)N1CCN(CC(O)Cn2ccc3ccccc32)CC1 (centres undefined),.,.,.,.,8%,.
CCn1c(=O)c([N+](=O)[O-])c(NCCc2ccc(OC)c(OC)c2)c2ccccc21,12,.,26%,8.9µM*,12%,14µM*
Cn1c(SCc2ccc(C(C)(C)C)cc2)nnc1C1COc2ccccc2O1 (centres undefined),.,.,.,.,46%,?
CCOC(=O)c1c(C)nc(C)c(C(=O)OCC)c1-c1ccccc1,1,-23,-9%[38.3 µM],?,?,?
COc1ccc2c(c1)C(=O)[C@@H](O)[C@H](c1ccc(OC)c(Br)c1)O2,-115*,.,10%,?,-23%,13%
CCN(CCCNC(=O)CCNC(=O)Cn1ccc2ccccc2c1=O)c1ccccc1,-94*,2,13%[38.3 µM],-26%,12%[46.1 µM],?
Oc1ccc(O)c(-c2cnns2)c1,-20,.,2%,1.4µM*,4%,?
c1ccc(Nc2scc(-c3ccccc3)[n+]2Cc2ccco2)cc1,.,.,7%,.,-54%,10µM*
